Shown are actives, neighbours in structure and some others; about 0.97% of the full set was active somewhere.
pAkt inh: Akt phosphorylation inhibition. actives 0.32% (n = 360,000). activity change, % for hits at 50 µM. Neuro2A IGF-stimulated pAkt S473 HTRF, 20 min; active compounds read low; in the data active = activity change below about -80%; inconclusive = mostly about -51% to -80%
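Single-point screen (50 µM final compound) in Neuro2A cells stimulated 20 min with 6 nM IGF at 37 deg C. After lysis, Ser473-phosphorylated Akt read by HTRF (ex 330 nm, em 615/665 nm) as the 665/615 ratio.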
MBNL1 CUG block: blocks human MBNL1 binding to CUG repeat RNA; Q9NR56; TR-FRET MBNL1-His/biotin-(CUG)12 binding, 665/545 ratio; Potency, µM (doses to about 57.5 µM), usual class: inhibitors; actives 0.036% (n = 280,000); active = well fitted inhibition curve with a large enough effect in the signal ratio, with a control signal flat, not every such curve was filed as active; inconclusive = small, poorly fitted or top-dose-only effect, or effect the other way, or a change in a side signal; inactive = no such curve, though single readings can be large or run the other way; the % refers to the signal ratio
Target sequence (Q9NR56 whole entry, looked up): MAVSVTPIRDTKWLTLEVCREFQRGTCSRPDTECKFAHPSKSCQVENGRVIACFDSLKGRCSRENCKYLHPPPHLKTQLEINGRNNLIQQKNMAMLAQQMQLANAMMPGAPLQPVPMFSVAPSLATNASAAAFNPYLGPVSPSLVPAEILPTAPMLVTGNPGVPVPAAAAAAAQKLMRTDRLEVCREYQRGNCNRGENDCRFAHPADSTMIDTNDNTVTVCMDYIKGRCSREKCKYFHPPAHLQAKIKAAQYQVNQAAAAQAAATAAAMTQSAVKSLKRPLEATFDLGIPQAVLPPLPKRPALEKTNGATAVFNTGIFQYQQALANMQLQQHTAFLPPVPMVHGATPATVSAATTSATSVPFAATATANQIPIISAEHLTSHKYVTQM
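Compounds (final 92 nM to 58 uM) are added to His-tagged MBNL1 and biotin-(CUG)12, then terbium anti-His antibody and streptavidin-XL665 (5 nM final). After 60 min at room temperature, the 665/545 nm ratio is read.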
Epigenetic derep: derepresses silenced GFP reporter in murine cells; murine LDR cells, GFP reporter derepression, 30 h; Potency, µM (highest dose often 53.9 µM), actives largely listed as activators; actives 0.2% (n = 280,000); AID 1865; note: nearly all actives have a fitted effect of over 60% in size
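Derepression of a silenced CMV-GFP reporter in murine LDR cells is scored by enumerating GFP-positive cells with a laser-scanning microplate cytometer after 30 hours of treatment at 37 C.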
uPA generation: blocks generation of uPA at the cell surface; Potency, µM (doses to about 38.3 µM), hits mostly inhibitors; cell surface uPA generation assay, qHTS; actives 0.31% (n = 330,000); active = well fitted inhibition curve with a large enough effect; inconclusive = small, poorly fitted or top-dose-only effect; inactive = no such curve, though single readings can be large or run the other way; tested in mouse RAW 264.7 cells; note: nearly all actives have a fitted effect of over 55% in size
CCT chaperon mod: changes cytosolic chaperonin activity | purified chaperonin ATPase assay, HTRF ADP detection, 30 min | activity change, % (concentration not given with the values), hits read low | actives 0.3% (n = 360,000) | AID 651819; in the data active = activity change below about -30%
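TRiC (40 or 20 nM final, by batch activity) in 30 mM Tris pH 7.4, 100 mM KCl, 5 mM MgCl2, 1 mM DTT was treated with compound at 76 uM single dose, then 10 uM ATP, 30 min at 37 °C. ADP was read by HTRF Transcreener.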
MmCpn inh: inhibitors of Methanococcus maripaludis chaperonin TRiC (MmCpn) | Potency, µM (doses to about 76.9 µM), usual class: inhibitors | purified Mm-Cpn ATPase, ADP Transcreener TR-FRET | AID 504842 | actives 0.031% (n = 330,000); note: nearly all actives have a fitted effect of over 80% in size
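ATPase read-out: TR-FRET ADP immunoassay (anti-ADP Eu cryptate vs ADP-d2), ex 320 nm, em 590/665 nm; signal drops as ADP forms. Enzyme 25 nM, ATP 10 uM, 30 min at 37°C after 10 min compound preincubation.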
Of the large screens only hits and unclear results are named; the others gave an inactive call. Unless noted, calls come from the whole dose curve; as a rule, active = well fitted curve in the direction sought with a large enough effect; inconclusive = small, poorly fitted or top-dose-only effect, or another doubt; inactive = no such curve, though single readings can be large; an effect the other way counts as inactive or inconclusive.

CC(C)CO/N=C1/C[C@@H](O)[C@@H](O)[C@@H]2[C@@H]3C(=O)N([C@@H](C)c4ccccc4)C(=O)[C@H]3CC[C@H]12	none (no result: pAkt inh, MBNL1 CUG block, uPA generation, CCT chaperon mod, MmCpn inh)
CC(=O)OCP(C)(=O)COC(C)=O	pAkt inh -120.6%
COc1ccc(-c2c(-c3cc(OC)cc(OC)c3)n(C)c3ccc(Br)cc23)cc1	none (no result: MBNL1 CUG block, Epigenetic derep)
CC1(C)CC(=O)C/C(=N\NC(=O)C2CC23CCC3)C1 (stereo not given)	MmCpn inh 50µM (no result: uPA generation)
CC(C)(C)N(Cc1ccccc1)C(=O)COC(=O)C1CC(=O)N(Cc2ccccc2)C1 (stereo not given)	none (no result: MBNL1 CUG block, Epigenetic derep, MmCpn inh)
COc1cc(C(=O)Nc2nnc(C)s2)cc(OC)c1OC	none
COc1ccc(N=Nc2nc3ccc(Br)cc3n2C)cc1	pAkt inh -106.2%, MBNL1 CUG block inconclusive
Cc1nc(C)c(-c2csc(Nc3ccccn3)n2)s1	MBNL1 CUG block inconclusive (no result: Epigenetic derep)
O=c1nc(SCc2c(F)cccc2Cl)nc(-c2ccccc2)[nH]1	CCT chaperon mod -31
COCCNC(=O)c1ccc2c3n(nc2c1)-c1ccccc1CO3	MBNL1 CUG block inconclusive, uPA generation 4µM
Cc1cc(F)ccc1C(O)c1ncc(-c2cccc(F)c2)[nH]1 (stereo not given)	none (no result: MBNL1 CUG block, Epigenetic derep, uPA generation, MmCpn inh)
COc1cc(C2C=C(C34CC5CC(CC(C5)C3)C4)NC(=S)N2)cc(OC)c1OC (stereo not given)	pAkt inh -113%
O=C(N/N=C/c1cccc2ccccc12)c1ccncc1	MBNL1 CUG block inconclusive (no result: Epigenetic derep)
O=C(Nc1ccc(Cl)cc1N1CCOCC1)C1CCCO1 (stereo not given)	none (no result: Epigenetic derep)
CCN1CCN(Cc2ccc(NC(=O)c3ccc(C)c(NC(=O)c4cncc(-c5cccs5)c4)c3)cc2C(F)(F)F)CC1	uPA generation 1µM (no result: MBNL1 CUG block, Epigenetic derep, MmCpn inh)
CN(C(=O)Nc1ccc(Cl)cc1)c1c2c(nn1C)CCCC2	pAkt inh -87%
CN(C)S(=O)(=O)N1CCN(CC(O)COc2ccc3cc(Br)ccc3c2)CC1 (stereo not given)	none
CCSc1nnc(-c2cnn(-c3ccccc3)c2-n2cccc2)n1C	pAkt inh -115%
Oc1[nH]c(N=C2N=c3ccccc3=N2)c2ccccc12	Epigenetic derep 13µM
O=C1OC2(c3ccccc31)c1cc(I)c(O)c(I)c1Oc1c2cc(I)c(O)c1I	MmCpn inh 32µM (no result: pAkt inh, MBNL1 CUG block, Epigenetic derep, uPA generation, CCT chaperon mod)
CCCSc1nnc(NC(=O)Nc2ccccc2OC)s1	none
CN1CCN(C(=O)c2ccc(Cn3cc(Cl)cn3)o2)CC1	none (no result: Epigenetic derep)
CC1(Cc2ccc(OC(F)(F)F)cc2)C(=O)Nc2c(Cl)ccc(Cl)c21 (stereo not given)	none (no result: MBNL1 CUG block, Epigenetic derep, uPA generation, MmCpn inh)
CC1CCN(S(=O)(=O)c2ccc(NC(=O)C3CCN(C(=O)c4ccco4)CC3)cc2)CC1	none (no result: Epigenetic derep)
CC(=O)Nc1ccc2c(c1)CCc1ccccc1-2	none (no result: Epigenetic derep)
CCOc1ccc(CNC(=O)Cn2ccc3cc(S(=O)(=O)N4CCCCCC4)ccc32)cc1	uPA generation 1µM
CCOC(=O)C1CCCN(C(=O)c2ccc(C)c(NC(=O)C3=C(C)OCCS3)c2)C1 (stereo not given)	CCT chaperon mod -66 (no result: Epigenetic derep)
CC1=NN(C(=O)c2c(Br)c(C)nn2C)C(O)(C(F)(F)F)C1 (stereo not given)	none
COc1ccc(C(O)c2nc(-c3ccc(OC)c(OC)c3)cs2)cc1 (stereo not given)	none (no result: MBNL1 CUG block, Epigenetic derep, uPA generation, MmCpn inh)
O=C(NCCCN1CCOCC1)c1ccc(S(=O)(=O)Nc2cccc(C(F)(F)F)c2)cc1	CCT chaperon mod -36.9 (no result: MBNL1 CUG block, Epigenetic derep)
CCN(CC)CCCC(C)NC(=O)c1ccc(-n2c(=O)c(=O)[nH]c3ccccc32)cc1 (stereo not given)	none (no result: pAkt inh, MBNL1 CUG block, uPA generation, CCT chaperon mod, MmCpn inh)
Cc1ccc(S(=O)(=O)Nc2cccc(C(=O)NCc3cccnc3)c2)cc1F	uPA generation 3.2µM (no result: MBNL1 CUG block, Epigenetic derep)
CCOC(=O)/C(=C\C=C1/Sc2cc(OCC)c(OCC)cc2N1CC)C(C)=O	MBNL1 CUG block inconclusive, Epigenetic derep 5.6µM
COc1ccccc1NC(=S)N(Cc1ccco1)Cc1cc2cccc(C)c2[nH]c1=O	none (no result: MBNL1 CUG block)
Cc1ccc(C)c(C(=O)NCCN(C)C)c1	pAkt inh -110%
COc1ccc(C2=Nn3c([n+](C)c4ccccc43)SC2)cc1	MBNL1 CUG block inconclusive, uPA generation 3.5µM
Cc1ccc(S(=O)(=O)c2ncccc2N)cc1	MmCpn inh inconclusive (no result: Epigenetic derep)
N#Cc1ccccc1NC(=O)CSc1nc(-c2ccccc2)cc(C(F)(F)F)c1C#N	Epigenetic derep 13µM (no result: pAkt inh, MBNL1 CUG block, uPA generation, CCT chaperon mod, MmCpn inh)
CCOC(=O)c1[nH]c(C)c(C(=O)Nc2ccc(C)c(C)c2)c1C	uPA generation inconclusive
CCOC(=O)C1(Cc2ccc(OC)cc2)CCN(C(=O)c2ccc3[nH]ccc3c2)CC1	uPA generation 11.2µM
N#C/C(=C(/O)c1ccc(Br)s1)c1nc2ccccc2[nH]1	uPA generation 3.5µM (no result: Epigenetic derep)
N#C/C(=C/c1ccc(N2CCOCC2)o1)c1nc2ccccc2[nH]1	MBNL1 CUG block inconclusive, Epigenetic derep 16µM
Nc1nnnn1/N=C/c1ccco1	pAkt inh -130%, MBNL1 CUG block inconclusive
CCN(CC)C(=O)C1CCCN(C/C=C/c2ccccc2)C1 (stereo not given)	pAkt inh -105%, MBNL1 CUG block inconclusive (no result: uPA generation)
Cc1nc2nc(SCC(=O)NC3CCC(C)CC3)nn2c(C)c1Cc1ccccc1 (stereo not given)	none (no result: pAkt inh, MBNL1 CUG block, uPA generation, CCT chaperon mod, MmCpn inh)
CCc1ccc(CNC(=O)c2ccc3c(Cl)c4c(nc3c2)CCCC4)cc1	none (no result: pAkt inh, MBNL1 CUG block, uPA generation, CCT chaperon mod, MmCpn inh)
CCOc1ccc2[nH]cc(C(=O)N3CCN(C4CCCCC4)CC3)c(=O)c2c1	CCT chaperon mod -57 (no result: MBNL1 CUG block, Epigenetic derep, MmCpn inh)
